This is a sample that favours compounds with a hit; in the whole collection about 6.9% have one here.
MCF10A rerep – inducers of DNA re-replication in MCF 10A breast cells | MCF 10A DNA re-replication, Hoechst nuclear intensity, 48 h | Potency, µM (highest dose often 46.1 µM), without a hit: top-dose activity, positive = re-replication, usual class: activators | 2.9% of 350,000 active | AID 624296; also: potency is read from the fitted curve at half-maximal effect; % of control where 0% means no effect; nearly all actives have a fitted effect of over 50% in size
KB-V1 cytotox – KB-V1 MDR subline cytotoxicity; KB-V1 MDR cells viability, CellTiter-Glo, 72 h; 3.4% of 400,000 active; Potency, µM (series often up to 46.1 µM), usual class: cytotoxic; AID 1347076; also: potency is read from the fitted curve at half-maximal effect; % is scaled to controls: 0 for no effect and ±100 for the full control effect; nearly all actives have a fitted effect of over 60% in size
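Following 72 h at 37 degrees C with compound, KB-V1 cell viability was read by CellTiter-Glo luminescence, medium being phenol-red-free DMEM plus 10% FBS; concentration-response parameters came from normalized, curve-fitted qHTS data.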
KB-3-1 cytotox – kills parental KB-3-1 adenocarcinoma cells; KB-3-1 viability, CellTiter-Glo ATP luminescence, 72 h; Potency, µM (series often up to 46.1 µM), actives largely listed as cytotoxic; 1.4% of 400,000 active; also: potency is read from the fitted curve at half-maximal effect; % is scaled to controls: 0 for no effect and ±100 for the full control effect; nearly all actives have a fitted effect of over 60% in size
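KB-3-1 parental drug-naive adenocarcinoma cells in DMEM/10% FBS, incubated 72 h at 37 C with pin-transferred compounds across a concentration series. Viability by CellTiter-Glo luminescence; concentration-response curves fitted after normalization.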
Giardia killer – kills Giardia lamblia. Giardia lamblia trophozoite viability. activity change, % at 7.66 µM, hits read low. 0.15% of 340,000 active. AID 540267; in the data active = activity change below about -80%; inconclusive = between about -30% and that limit;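 also: parasites exposed to compound for two days anaerobically before the ATP read; % is scaled to controls: 0 for no effect and ±100 for the full control effect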
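Trophozoite viability was measured as ATP-dependent luminescence, read 15-30 min after reagent addition. Before that, parasites at 100 cells/well were exposed to compounds for 48 h, anaerobically, at 37 deg C.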
SW480 rerep – DNA re-replication induction in SW480 cells | SW480 DNA re-replication, Hoechst DNA content imaging, 48 h | Potency, µM (doses to about 46.1 µM), for inactives: at the top dose re-replication activation, usual class: activators | 1.8% of 340,000 active; also: potency is read from the fitted curve at half-maximal effect; % of control where 0% means no effect; nearly all actives have a fitted effect of over 55% in size
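SW480 cells exposed to compounds for 48 hr at 37 C, 5% CO2, then Hoechst-stained 40 min. Nuclear DNA content imaged by fluorescence scanning (405 nm excitation, 500-530 nm emission); re-replication scored as increased high-intensity nuclei.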
ASM inhibitor – inhibitors of human secretory acid sphingomyelinase; P17405; placental ASM, HMU-PC fluorogenic substrate, 60 min; AID 504937; 0.006% of 340,000 active; Potency, µM (titrated, usually from 57.5 µM), inactives show at the top dose activity change, negative = inhibition, hits mostly inhibitors; also: potency is read from the fitted curve at half-maximal effect
Target sequence (P17405 47-631 limits assumed): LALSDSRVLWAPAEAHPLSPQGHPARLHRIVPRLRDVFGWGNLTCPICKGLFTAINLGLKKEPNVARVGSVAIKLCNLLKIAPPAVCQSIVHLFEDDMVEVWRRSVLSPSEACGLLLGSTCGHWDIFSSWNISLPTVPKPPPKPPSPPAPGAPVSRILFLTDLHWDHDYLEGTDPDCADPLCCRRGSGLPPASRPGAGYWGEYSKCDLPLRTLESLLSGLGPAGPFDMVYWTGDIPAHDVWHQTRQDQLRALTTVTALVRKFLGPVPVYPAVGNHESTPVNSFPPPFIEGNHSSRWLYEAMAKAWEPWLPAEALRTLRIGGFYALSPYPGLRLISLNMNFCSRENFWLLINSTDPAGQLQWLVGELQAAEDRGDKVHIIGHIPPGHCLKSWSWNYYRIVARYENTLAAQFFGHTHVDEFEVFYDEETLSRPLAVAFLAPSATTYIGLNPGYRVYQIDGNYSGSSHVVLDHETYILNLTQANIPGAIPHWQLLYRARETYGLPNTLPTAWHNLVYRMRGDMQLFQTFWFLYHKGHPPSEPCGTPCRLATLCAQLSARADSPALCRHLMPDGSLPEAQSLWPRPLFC
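Human placenta-derived ASM enzyme was preincubated with compound for 10 minutes at room temperature, then given fluorogenic substrate HMU-PC0 (9 uM final) for 60 minutes at 37 °C; a pH 10 stop preceded fluorescence reading at Ex 386/Em 447 nm.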
Active calls of the source: *; i = inactive; ? = inconclusive; nt = not tested or not shown; ! = repeats disagree. Unless noted, calls follow the shape of the dose curve; as a rule, active = well fitted curve in the direction sought with a large enough effect; inconclusive = small, poorly fitted or top-dose-only effect, or another doubt; inactive = no such curve, though single readings can be large; an effect the other way counts as inactive or inconclusive.

SMILES	MCF10A rerep	KB-V1 cytotox	KB-3-1 cytotox	Giardia killer	SW480 rerep	ASM inhibitor
N#Cc1nc(Cc2ccccc2)oc1NCCCn1ccnc1	?	i	i	8	16µM*	5%
CCC(=NNC(=O)c1ccc2c(c1)nc(C)n2CC)c1cc(F)ccc1O	10%	2.3µM*	?	10	?	2%
CCCCN(C(=O)c1ccc([N+](=O)[O-])s1)c1c(N)n(CC(C)C)c(=O)[nH]c1=O	10%	i	i	10	13%	nt
CC(C)c1ccc(NS(=O)(=O)c2ccc3c(c2)NC(=O)CO3)cc1	-1%	i	i	-9	-12%	-3%
Nc1c(-c2nc(-c3ccc4c(c3)OCO4)cs2)c2ccccn2c1C(=O)c1ccccc1	nt	i	i	nt	nt	nt
C[C@H](CCCC(C)(C)O)[C@H]1CC[C@H]2[C@@H]3CC=C4C[C@@H](O)CC[C@]4(C)[C@H]3CC[C@]12C	-8%	nt	nt	nt	-6%	nt
COc1ccccc1C(=O)NC1(C(F)(F)F)NC(=O)N(CCc2ccccc2)C1=O (centres undefined)	nt	?	i	nt	nt	nt
CCOc1ccc2c(c1)-c1c(ssc1=S)C(C)(C)N2C(=O)c1ccco1	4.1µM*	?	?	16	16µM*	-15%
COc1cc(NC(=O)CSc2nc(-c3ccc(C(C)C)cc3)no2)cc(OC)c1	nt	i	i	nt	nt	nt
CC(C(=O)N1CCc2ccccc21)N1CCc2ccccc2C1 (centres undefined)	7%	15µM*	i	1	1%	3%
COC(=O)Cn1ccc(-c2ccc(Cl)cc2)c(C#N)c1=O	0%	i	i	25	-4%	-1%
O=C(Cn1c(=O)nc(-c2ccccc2F)c2cc(Cl)ccc21)NCCCc1ccccc1	nt	i	i	nt	nt	nt
COc1ccc(CCNc2ncnc3nc[nH]c23)cc1	nt	i	i	-18	nt	nt
CCCCn1c(N)c(N(Cc2ccccc2OC)C(=O)C(C)Oc2ccc(F)cc2)c(=O)[nH]c1=O (centres undefined)	0%	i	i	-3	-5%	2%
CCOC(=O)c1ccc(NC(=O)Cc2coc3cc(C)cc(C)c23)cc1	nt	i	i	nt	nt	nt
COc1ccc(N(Cc2cc(=O)[nH]c3ccccc23)C(=O)CCl)cc1	?	?	?	-19	3.3µM*	1%
COc1ccc(C(=O)N/N=C/c2cc(Br)ccc2O)cc1OC	?	21µM*	?	0	?	-8%
Cn1sccc1=O	6%	i	i	-20	1.6µM*	-3%
CN(CC(=O)Nc1ccc2c(c1)OCCO2)S(=O)(=O)c1cccc2cccnc12	1%	i	i	8	1%	-2%
Cc1c(Cc2ccc3c(c2)OCO3)sc(NC(=O)c2ccc3ccccc3c2)c1C(N)=O	15µM*	i	?	-6	-2%	79%
Cc1c(Cl)c([N+](=O)[O-])nn1CCCC(=O)Nc1sc2c(c1C(N)=O)CCC(C)C2 (centres undefined)	-2%	i	i	-9	-2%	-4%
CCN1CCN(C(=S)Nc2ccc(Cl)c(Cl)c2)CC1	20%	?	i	-20	5%	2%
COc1ccc(-c2csc(=Nc3ccccc3)n2CCO)cc1	?	7.3µM*	12µM*	33	-6%	4%
Cc1ccc2c(C(=O)CNc3nccs3)c[nH]c2c1	nt	?	i	nt	nt	nt
CCOc1ccc2nc(-c3ccccc3)[nH]c2c1	5.2µM*	i	?	?	18µM*	-2%
SMILES	MCF10A rerep	KB-V1 cytotox	KB-3-1 cytotox	Giardia killer	SW480 rerep	ASM inhibitor
O=C(NCCC(F)(F)F)C1Cc2c(-c3ccc(Cl)cc3)ccnc2O1 (centres undefined)	nt	i	i	nt	nt	nt
Oc1ccc(C(=S)N2CCCCC2)cc1Cl	15%	18µM*	i	-7	3%	-3%
Cc1ccc(C(OCC(O)CNC(C)c2ccccc2)c2ccccc2)cc1 (centres undefined)	?	?	i	-4	12%	-1%
Cc1ccc2oc(C(=O)NCc3ccccc3)cc(=O)c2c1	2%	i	i	-7	13%	0%
COc1ccc(-c2cc(C(F)(F)F)nc(N3CCCCCC3)n2)cc1	23µM*	i	i	6	2%	23%
COc1ccc(OC)c(NC(=O)CSc2nc3ccccc3cc2Cc2ccccc2)c1	15µM*	i	i	6	30%	-4%
CC(=O)Nc1ccc(N(C(=O)Cc2c[nH]c3ccccc23)C(C(=O)NC2CCCCC2)c2ccco2)cc1 (centres undefined)	3%	i	i	-7	1%	-4%
CCN(CC)Cc1nc2c(c(=O)[nH]1)C1(CCCCC1)Cc1ccccc1-2	5.8µM*	i	i	3	?	0%
COc1ccccc1NC(=S)N1CCN(Cc2ccccc2)CC1	-2%	15µM*	?	-14	7%	9%
COc1ccc([C@H]2CN(c3ccc(OC)cc3)C(=O)[C@@H]2CC(=O)Nc2ccc(Br)cc2)cc1	nt	16µM*	?	nt	nt	nt
O=C(Nc1cccc(S(=O)(=O)Nc2ccccc2F)c1)c1ccc2ccccc2n1	11%	i	i	-26	-1%	-14%
Cc1cc(NS(=O)(=O)c2ccc3c(c2)CCC(=O)N3)ccc1F	nt	i	i	nt	nt	nt
Cc1ccc(CNC(=O)C2CCN(c3nnc(N4CCCC4=O)s3)CC2)cc1	16%	i	i	3	-5%	-8%
O=C(O)c1cc(=O)c2c3nc4ccccc4oc-3cc(=O)c2[nH]1	0%	i	i	nt	?	nt
Oc1cccc(C=Nc2cccc3ccccc23)c1O	18µM*	i	i	-21	18µM*	-1%
COC(=O)C1=CN(Cc2ccc(C)cc2)C=C(C(=O)OC)C1c1ccc(F)c(F)c1	23µM*	?	i	-1	4.6µM*	i
N#Cc1c(-c2ccccc2F)cc(C2CC2)nc1SCC(=O)c1cccs1	?	?	i	1	10µM*	-2%

Source: PubChem BioAssay (National Center for Advancing Translational Sciences (NCATS))
